# PubChem BioAssay (NCI)
# The panel holds about 83,000 compounds, 20% with a hit somewhere; the sample as a whole holds those more often.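 The endpoint reported here, percent growth, reads 100 for growth as untreated, 0 for no net growth and -100 for all cells dead.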 A number with no mark means an inactive call. Active and inactive are the calls of the source. Rule for the calls: active = growth percent below 10; inactive = the rest.
# Tests used:
# Assay in all cases: NCI-60 one-dose screen, 48 h (100 = growth as untreated, 0 = no growth, -100 = all killed)
# Conditions in all cases: 10 µM unless noted
# DU-145 prostate = tested on: DU-145 prostate
# K-562 leukemia = tested on: K-562 leukemia
# MALME-3M melanoma = tested on: MALME-3M melanoma
# MDA-MB-231 breast = tested on: MDA-MB-231 breast
# RXF 393 renal = tested on: RXF 393 renal
# SF-268 CNS = tested on: SF-268 CNS
# SF-295 CNS = tested on: SF-295 CNS
# SF-539 CNS = tested on: SF-539 CNS
# UACC-257 melanoma = tested on: UACC-257 melanoma
# M14 melanoma = tested on: M14 melanoma
# HCT-15 colon = tested on: HCT-15 colon
# HT29 colon = tested on: HT29 colon
# SNB-75 CNS = tested on: SNB-75 CNS
# SNB-19 CNS = tested on: SNB-19 CNS
# U251 CNS = tested on: U251 CNS
# PC-3 prostate = tested on: PC-3 prostate
# SK-MEL-5 melanoma = tested on: SK-MEL-5 melanoma
# UACC-62 melanoma = tested on: UACC-62 melanoma
# LOX IMVI melanoma = tested on: LOX IMVI melanoma
# SK-MEL-28 melanoma = tested on: SK-MEL-28 melanoma
SMILES,growth (DU-145 prostate),growth (K-562 leukemia),growth (MALME-3M melanoma),growth (MDA-MB-231 breast),growth (RXF 393 renal),growth (SF-268 CNS),growth (SF-295 CNS),growth (SF-539 CNS),growth (UACC-257 melanoma),growth (M14 melanoma),growth (HCT-15 colon),growth (HT29 colon),growth (SNB-75 CNS),growth (SNB-19 CNS),growth (U251 CNS),growth (PC-3 prostate),growth (SK-MEL-5 melanoma),growth (UACC-62 melanoma),growth (LOX IMVI melanoma),growth (SK-MEL-28 melanoma)
Cc1n(Cc2ccc3ccccc3c2)c2ccccc2[n+]1Cc1ccc2ccccc2c1,0.672% (active),-63.1% (active),-39.7% (active),-83.6% (active),-88% (active),-67.6% (active),-37.6% (active),-56.4% (active),-53.9% (active),-69% (active),15.7%,-53.3% (active),-46.2% (active),-91.7% (active),-87.6% (active),-68.1% (active),-97.6% (active),-57.9% (active),-89% (active),-58% (active)
CC(C)Sc1nc(-c2ccc(Br)cc2)c(C#N)c(N2CCCCC2)n1,109%,116%,94.1%,90.9%,110%,103%,96.7%,104%,109%,104%,96.2%,94.5%,99.4%,105%,99.9%,97.5%,101%,82.6%,108%,105%
Fc1ccccc1C1c2ccccc2-c2nccn21 (stereo not given),99.2%,73.9%,98.2%,102%,-1.68% (active),109%,89.3%,98.9%,96.6%,104%,99.2%,100%,98.2%,100%,98.8%,87.3%,97%,89%,98.1%,109%
COc1cnc2c(c1)C(=O)c1c-2n(CCCN2CCC(O)CC2)c(=O)c2cc(F)ccc12,-8.46% (active),-0.117% (active),-61.9% (active),19.9%,-43.1% (active),9.51% (active),-20.7% (active),-17.1% (active),-16.3% (active),-22.4% (active),7.5% (active),-20.6% (active),-16.9% (active),14%,-28.4% (active),3.1% (active),-98.9% (active),-40.8% (active),-70.3% (active),13.2%
OC(c1ccccc1)C(NCc1ccccc1)c1ccccc1 (stereo not given),117%,106%,104%,98.3%,107%,92.8%,94%,90.6%,110%,79.9%,108%,103%,91%,87.8%,102%,79.9%,108%,90.3%,85.5%,101%
COc1ccc(C2CC(c3ccc(Nc4ccnc5cc(Cl)ccc45)cc3)=NN2C(C)=O)cc1 (stereo not given),88.1%,32.3%,58.2%,80.9%,73.1%,72.2%,42.6%,95.8%,88%,79.5%,44.2%,27.4%,75.8%,82.4%,62.8%,53.3%,5.89% (active),54.8%,60.5%,70.2%
Nc1ccn(C2O[C@H](CO)[C@@H](O)[C@@H]2O)c(=O)n1 (stereo not given in full),29.6%,62.4%,57.2%,68.8%,83.4%,34%,50.8%,72.4%,54.5%,-15.7% (active),59.5%,42.7%,78.6%,47.9%,40%,63.9%,45.1%,22.1%,19.1%,68.5%
